3CLpro inhibitor: SARS-CoV 3CLpro protease inhibitors, primary screen, biochemical, quenched FRET. Replicase polyprotein 1ab (Severe acute respiratory syndrome coronavirus), P0C6X7. recombinant SARS-CoV 3CLpro, quenched FRET peptide cleavage. inhibition, % at 6 µM. 290,000 compounds, 0.14% hits. AID 1706, 2009; in the data active = inhibition above about 12%
Anthrax LF prot: Bacillus anthracis LF protease inhibitors, primary screen, biochemical, multiplex microsphere, MLPCN library. 360,000 compounds, 0.12% hits. Lethal factor (Bacillus anthracis), P15917. multiplex microsphere protease cleavage assay. inhibition, % at 10 µM. AID 588501, 2011
BoNT-A LC inh2: BoNT/A light chain protease inhibitors, primary screen, biochemical, flow cytometry, MLPCN library. AID 588499, 2011. inhibition, % at 10 µM. 360,000 compounds, 0.17% hits. Botulinum neurotoxin type A light chain protease (Clostridium botulinum A str. ATCC 3502). multiplex microsphere protease substrate cleavage
Autofluor counter: flagged as autofluorescent in microsphere protease counterscreen; AID 624483; compound autofluorescence counterscreen, microsphere flow cytometry; stronger effect = higher value; fluorescence intensity (no concentration beside the values); 360,000 compounds, 3.1% hits; in the data active = fluorescence intensity above about 16000; inconclusive = no clear call, values can overlap the other calls
VHR inh abs: VHR1 phosphatase inhibitors, primary screen, biochemical, absorbance, uHTS; AID 1654, 2009; recombinant VHR phosphatase, pNPP absorbance; 290,000 compounds, 0.52% hits; inhibition, % at 13.3 µM; in the data active = inhibition above about 50%
Target sequence (P51452 whole entry, looked up): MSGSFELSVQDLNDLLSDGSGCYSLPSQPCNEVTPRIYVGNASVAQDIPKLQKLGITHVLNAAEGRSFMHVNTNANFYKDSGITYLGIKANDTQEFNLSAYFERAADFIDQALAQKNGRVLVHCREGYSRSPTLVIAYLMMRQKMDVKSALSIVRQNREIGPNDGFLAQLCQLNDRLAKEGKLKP
BoNT F protease: BoNT/F light chain protease inhibitors, primary screen, biochemical, flow cytometry, MLPCN library; 360,000 compounds, 0.22% hits; inhibition, % at 10 µM; Multiplex microsphere protease cleavage assay; AID 588497, 2011; in the data active = inhibition above about 35%, passing the limit was not always enough; inconclusive = no clear call, values can overlap the other calls
Numbers stand for hits; . = inactive; ? = inconclusive; / = no result given. Rows were chosen to be rich in hits. Some 3.9% of all compounds tested hit in one or more screens of this group. Rule as the data show it, unless noted: active = inhibition above about 30%; inconclusive = no clear call, values can overlap the other calls; inactive = below that.

SMILES	3CLpro inhibitor	Anthrax LF prot	BoNT-A LC inh2	Autofluor counter	VHR inh abs	BoNT F protease
O=C(NCc1ccccc1)C1CCCC1	.	/	/	/	.	/
Cn1nnnc1SCC(=O)Nc1ccccc1Br	.	.	.	.	.	.
COc1ccccc1C(=O)N/C(=C\c1cn(C)c2ccccc12)C(=O)NCCN1CCOCC1	/	.	.	.	/	.
Cn1nc(CC(=O)NC2CCCCCC2)c2ccccc2c1=O	.	.	.	.	.	.
CCc1c(C)sc(NC(=O)Cn2nc(C(F)(F)F)c3c2CCCC3)c1C#N	.	.	.	22610	.	.
CCN(CC)c1ncnc2c1ncn2[C@H]1CN(Cc2ccc(-c3ccccc3)cc2)C[C@@H](CO)O1	/	.	.	.	/	.
C=C1CCC2[C@](C)(CO[C@@H]3O[C@H](CO)[C@@H](O)[C@H](O)[C@H]3O)CCC[C@@]2(C)[C@@H]1CCC1=CCOC1=O (stereo not given in full)	/	.	.	.	/	.
Nc1ncnc2nc(SCCN3CCCCC3)[nH]c12	.	.	.	16379	.	.
C=CCNc1nc2cc(-c3ccccc3C)sc2c(=O)n1C	/	.	.	.	/	.
Cc1ncoc1C(=O)Nc1ccccc1-c1ccccc1	.	.	.	23728	.	.
Cc1cc2n(n1)SC(Nc1cc(Cl)ccc1Cl)N2 (stereo not given)	.	.	.	20196	.	.
COc1ccc(C(=O)c2cn[nH]c2-c2cc(Cl)ccc2O)cc1	.	.	.	16806	.	.
CCCCCCCSc1nsc(N)n1	.	.	.	.	57	.
O=S(=O)(c1ccc(N2CCOCC2)c(Cl)c1)N1CCOCC1	.	.	.	.	.	.
C=CCn1c(CCNC(=O)c2ccccc2F)nnc1SCc1nc2ccccc2c(=O)[nH]1	.	.	.	24056	.	.
CN1CCc2nc(SCC(=O)Nc3ccc(F)cc3)c(C#N)cc2C1	.	/	/	/	.	/
CCOc1ccc(NC(=O)Nc2c(C)n(C)n(-c3ccccc3)c2=O)cc1	.	.	.	.	/	.
Cn1c(NC(=O)c2ccco2)c(-c2ccccc2)c(=O)c2ccccc21	.	.	.	.	.	.
Cn1nnnc1SCC(=O)Nc1cc(C(=O)O)cc(C(=O)O)c1	.	.	?	17115	.	.
CCOc1ccccc1CN1CCC(n2nccc2NC(=O)C2CCCC2)CC1	.	.	.	.	.	.
Brc1ccc(Cn2c(-c3cncs3)nc3ccccc32)cc1	.	.	.	.	.	.
COc1ccc(C2=Nn3c(nnc3C3CCCCC3)SC2)cc1OC	.	.	.	24718	.	.
CC(=O)c1c(C)cc(C)c(CSc2nnc(-c3ccco3)o2)c1C	.	.	.	19958	.	.
Cc1cc(-c2csc(NC(=O)c3cc4ccccc4o3)n2)c(C)n1C	.	.	.	23885	.	.
C=CCNC(=S)NNC(=O)c1cccn(Cc2ccc(Cl)cc2Cl)c1=O	.	.	?	22647	.	.
SMILES	3CLpro inhibitor	Anthrax LF prot	BoNT-A LC inh2	Autofluor counter	VHR inh abs	BoNT F protease
COc1ccc(NC(=O)c2c(C(F)(F)F)nn(C)c2SCc2ccccc2Cl)cc1	.	.	.	19414	.	.
Cc1ccc2nc(NC(=O)CNS(=O)(=O)c3ccc(Br)s3)sc2c1	.	.	.	21835	.	.
O=C(O)c1cc([N+](=O)[O-])cc2c1C=Cc1ccccc1O2	.	.	.	.	.	.
Cc1cccc(N(C(=O)c2cnc3n(c2=O)CCS3)C2CCCCC2)c1	.	.	.	22301	.	.
CC1CCc2sc3ncnc(N4CCN(C)CC4)c3c2C1 (stereo not given)	.	.	.	.	.	.
COc1cccc(-c2cc(C(=O)Nc3c(C)n(C)n(-c4ccccc4)c3=O)no2)c1	.	.	.	.	.	.

High-throughput results as filed in PubChem BioAssay.
